AF4-AF9 inh – inhibitors of AF4 peptide binding to AF9, primary screen, biochemical, AlphaScreen, biotin-AF4 peptide, FLAG-AF9, single point. Protein AF-9 (Homo sapiens), P42568. inhibition, % at 10 µM. 0.47% of 350,000 active. AID 651704, 2012;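 active = every replicate reaching a set inhibition limit, whatever the replicate mean, cut at about 25% in these data; inconclusive = mean inhibition reaches that limit but some replicates miss it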;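 note: 0% = plate neutral control median and 100% = total signal loss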
ERAP1 HTS inh – human ERAP1 aminopeptidase inhibitors, primary screen, biochemical, single point, plate reader; Endoplasmic reticulum aminopeptidase 1 (Homo sapiens), Q9NZ08; recombinant ERAP1, Leu-AMC fluorescence, 60 min; inhibition, % at 10.7 µM; 0.15% of 340,000 active;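 active = mean replicate inhibition of at least 30%, or all replicates individually reaching that 30% level; inactive = mean below 30% and not every replicate reaching it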;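 note: 0% = neutral control wells and 100% = L-leucinethiol positive control wells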
ERp5 inh – inhibitors of ERp5-driven insulin aggregation, primary screen, biochemical, turbidity, absorbance 650 nm, single point; 90 min; inhibition, % at 9.99 µM; 0.05% of 350,000 active; AID 651711, 2012;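 active = mean replicate inhibition above about 25%, with every replicate also reaching it, limit read from the data, passing the limit was not always enough; inconclusive = only one of those two criteria met; inactive = neither criterion met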
Target sequence (Q15084 whole entry, looked up): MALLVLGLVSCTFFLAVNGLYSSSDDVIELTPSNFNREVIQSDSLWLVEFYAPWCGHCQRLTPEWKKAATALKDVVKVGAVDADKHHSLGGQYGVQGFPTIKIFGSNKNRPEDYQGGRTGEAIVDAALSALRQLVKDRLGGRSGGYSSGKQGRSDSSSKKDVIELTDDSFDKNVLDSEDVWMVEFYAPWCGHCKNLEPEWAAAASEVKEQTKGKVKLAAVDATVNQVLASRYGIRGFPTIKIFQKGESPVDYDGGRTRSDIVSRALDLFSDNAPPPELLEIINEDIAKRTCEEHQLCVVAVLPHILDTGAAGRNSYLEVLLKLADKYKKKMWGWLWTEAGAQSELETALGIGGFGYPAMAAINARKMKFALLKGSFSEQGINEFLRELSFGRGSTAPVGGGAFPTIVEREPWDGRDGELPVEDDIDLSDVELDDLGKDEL
PDI turbidity – inhibitors of human PDI, primary screen, biochemical, turbidity, single point, plate reader; Protein disulfide-isomerase (Homo sapiens), P07237; PDI insulin aggregation turbidity, A650, 90 min; inhibition, % at 10 µM; 0.052% of 350,000 active;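 active = mean inhibition across replicates of 30% or more, whatever share of single replicates reach that level; inconclusive = mean inhibition below 30% while every single replicate reaches 30%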
DENV2 CPE rescue – inhibitors of DENV2 cytopathic effect, primary screen, cell-based, plate reader, single concentration; DENV2-infected cells, cytopathic effect rescue; CPE inhibition, % at 9.99 µM; 1.7% of 350,000 active; AID 651640, 2012; in the data active = CPE inhibition above about 20%, passing the limit was not always enough; inconclusive = no clear call, values can overlap the other calls; tested in BHK-21 cells;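 note: 0% = median of neutral control wells and 100% = median of positive control wells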
* hit, by the source's call; ? = inconclusive; · = not tested or not shown; ! = not confirmed by another sample. Shown are actives, neighbours in structure and some others; about 1.8% of the full set was active somewhere.

SMILES	AF4-AF9 inh	ERAP1 HTS inh	ERp5 inh	PDI turbidity	DENV2 CPE rescue
COc1ccc(NC(=O)Nc2ccc3c(c2)C(=O)N([C@@H](C)CO)C[C@@H](C)[C@@H](CN(C)C(=O)Nc2ccc(OC)cc2)O3)cc1	1.0	-0.2	-2.3	·	25.7*
CCNC(=O)[C@@H]1[C@@H](CO)[C@@H]2Cn3c(ccc(-c4cccc(OC)c4)c3=O)[C@@H]2N1C(=O)NC(C)C	-0.3	-2.5	-5.9	·	7.4
Cn1cccc1/C=C1\SC(=Nc2ccc(O)cc2)NC1=O	6.6	·	-3.4	8.8	-3.3
C[C@@H]1CN([C@H](C)CO)C(=O)c2cc(NS(=O)(=O)c3ccc(F)cc3)ccc2O[C@@H](C)CCCCO[C@@H]1CN(C)Cc1ccncc1	-1.2	-1.4	-2.9	·	33.5*
O=C1c2ccccc2-c2onc3ccc(N4CCCC4)c1c23	28.4*	0.8	1.0	4.9	·
O=C(Cc1cccnc1)N1CC2(C1)[C@H](c1ccccc1)[C@H](CO)N2C(=O)C1CCCCC1	-2.2	-2.5	0.5	·	-1.6
COCCNC(=S)NCc1ccc2[nH]c3c(c2c1)CCCC3	0.1	-1.8	0.4	-3.4	32.9*
CC(C)NC(=O)Nc1cccc2c1O[C@@H](CN(C)Cc1ccncc1)[C@@H](C)CN([C@@H](C)CO)C2=O	0.5	-3.4	-0.4	·	?
Clc1ccc(C=Cc2ccccn2)c(Cl)c1	2.6	-1.1	-9.4	-13.4	37.5*
Cc1noc(C)c1NC(=O)Nc1cccc2c1O[C@H](CN(C)Cc1ccc3c(c1)OCO3)[C@@H](C)CN([C@@H](C)CO)C2=O	-0.1	-1.1	5.5	·	21.5*
CO[C@H]1CN(C)C(=O)c2ccc(NC(C)=O)cc2OC[C@H](C)N(Cc2cc(F)ccc2F)C[C@@H]1C	2.9	-1.8	-6.0	·	31.7*
CCC(=O)N1CCC2(CC1)Oc1ccc(Cl)cc1C(=O)C21CC(c2ccc(Cl)cc2)=NO1 (configuration not stated)	·	1.4	3.5	-1.7	89.8*
CCOC(=O)/C=C/c1cc(F)ccc1O	·	-1.1	-0.1	·	20.7*
Fc1cccc(CN2[C@@H]3CNC[C@H]2C3c2ccc(-c3ccncc3)cc2)c1 (some centres not stated)	30.3*!	0.4	9.3	·	2.1
Cc1noc(C)c1NC(=O)Nc1ccc2c(c1)CC(=O)N([C@@H](C)CO)C[C@H](C)[C@H](CN(C)C(=O)Nc1cccc3ccccc13)O2	0.5	1.4	-0.8	·	16.7
CC(=O)Nc1ccc(C(=O)CCl)cc1	·	2.2	0.3	·	26.9*
COc1cccc(OC)c1C(=O)NNC(=O)c1cccnc1	34.7*	0.7	3.9	3.6	2.9
COC(=O)C[C@@H]1C[C@H]2c3cc(NC(=O)Nc4ccc(F)cc4)ccc3O[C@H]2[C@H](CO)O1	·	·	·	·	-5.3
CC1CN(Cc2cc(=O)oc3cc(O)c(Cl)cc23)CC(C)O1 (configuration not stated)	-7.7	60.4*	·	9.3	-3.9
C[C@@H]1CCCCO[C@H](CN(C)C(=O)Cc2ccccc2)[C@H](C)CN([C@H](C)CO)C(=O)c2cc(NS(=O)(=O)c3ccc(F)cc3)ccc2O1	·	·	·	·	27.6*
COCC(=O)N1C[C@@H](C)[C@@H](OC)CN(C)C(=O)c2cc(NC(=O)c3ccc(OC)cc3)ccc2OC[C@H]1C	3.4	1.7	1.0	·	34.2*
COc1cc(/C=C/C(=O)/C=C(O)/C=C/c2ccc(O)c(OC)c2)ccc1O	0.9	1.7	10.0	45.8*	·
CCCC(=O)Nc1ccc2c(c1)C(=O)N(C)C[C@@H](OC)[C@H](C)CN(C(=O)CN(C)C)[C@@H](C)CO2	-2.1	2.1	3.9	·	-5.2
COc1ccc(N2c3ccccc3CN(Cc3ccccc3)[C@@H](C)[C@H]2Cc2cccnc2)cc1	25.3*	-3.4	-2.8	1.8	?
C[C@@H]1CN([C@H](C)CO)C(=O)Cc2cc(NC(=O)Nc3ccc(C(F)(F)F)cc3)ccc2O[C@@H]1CN(C)S(=O)(=O)c1cccs1	1.4	0.7	7.6	·	26.9*
SMILES	AF4-AF9 inh	ERAP1 HTS inh	ERp5 inh	PDI turbidity	DENV2 CPE rescue
O=C(C[C@@H]1CC[C@@H]2[C@H](COC[C@H](O)CN2S(=O)(=O)c2ccccc2F)O1)NCc1ccccc1Cl	1.2	0.3	10.9	·	1.5
CNC[C@@H]1Oc2ncc(-c3ccc(OC)cc3)cc2C(=O)N([C@@H](C)CO)C[C@H]1C	-1.7	-1.4	1.4	·	-2.2
O=C1c2ccccc2C(=O)c2c1cccc2N1CCCC1	39.9*	-1.7	3.7	0.7	8.2
C/C=C/c1ccc([C@@H]2[C@H](CO)N(C(=O)Cc3ccncc3)[C@H]2CNC(C)=O)cc1	·	·	·	·	30.5*
C[C@@H]1CN([C@H](C)CO)C(=O)c2cc(NC(=O)C3CCCCC3)ccc2O[C@H]1CN(C)C(=O)Nc1ccc(F)cc1	1.6	1.5	0.8	·	55.4*
COc1ccc2c3c([nH]c2c1)[C@H](CO)N(Cc1nccs1)CC31CCN(C(=O)C2CCCC2)CC1	2.3	1.0	-3.4	·	-10.4
C[C@@H]1CCCCO[C@@H](CN(C)C(=O)Cc2ccccc2)[C@H](C)CN([C@H](C)CO)C(=O)c2cc(NS(=O)(=O)c3ccc(F)cc3)ccc2O1	·	·	·	·	-1.5
CCOc1cccc(SCc2noc(C(=O)NCCOC)c2C(=O)O)c1	-2.3	·	-2.2	-3.4	6.4
CCOC(=O)N1CCN(c2cc(NCCC(=O)O)c3c4c(onc24)-c2ccccc2C3=O)CC1	·	·	·	0.3	·
C[C@@H]1CCCCO[C@@H](CN(C)Cc2ccccc2)[C@@H](C)CN([C@H](C)CO)C(=O)c2cc(NC(=O)Nc3cccc4ccccc34)ccc2O1	-13.8	-0.4	-2.3	6.1	21.0*!
CO[C@H]1CC[C@H]2CCN(C)C(=O)[C@@H](C)N(C)C(=O)c3cccc(C#N)c3OC[C@H]1O2	2.0	-0.9	0.3	·	-3.8
COCC(=O)Nc1ccc2c(c1)C(=O)N(C)C[C@@H](OC)[C@H](C)CN(Cc1ccccc1)[C@@H](C)CO2	2.8	2.2	-11.9	·	-11.7
CCCNC(=O)N(C)C[C@@H]1Oc2cc(C#Cc3ccccn3)ccc2S(=O)(=O)N([C@@H](C)CO)C[C@@H]1C	-1.5	0.4	-2.2	·	15.3
COc1ccc(-c2nc3ccc(C)cn3c2Cc2cccc(F)c2)cc1OC	4.1	-2.1	1.7	·	33.0*
Cc1ccc(S(=O)(=O)N2CCN(C(=O)n3ccnc3)CC2)cc1	-1.3	0.3	0.5	0.2	-8.3

Screens deposited in PubChem by Broad Institute.
